Results on ten compounds are retold here after PubChem BioAssay (NCI).

A short description of assay [1]: NCI Yeast Anticancer Drug Screen. Data for the rad50 strain (AID 155).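 Also: 0% = growth of vehicle-only cultures of the same strain.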 The note with it: S. cerevisiae rad50 strain growth inhibition, hits give high values. In a few lines: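 Relative growth inhibition (compound vs vehicle) was measured in yeast with a defined repair-gene alteration.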
The nature of assay [2]: NCI Yeast Anticancer Drug Screen. Data for the mec2-1 strain (AID 157). The following applies: S. cerevisiae mec2-1 strain, hits give high values. In short, it runs like this: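 Readout is yeast growth inhibition, normalised to vehicle-treated controls, in the mec2-1 strain exposed to compound.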
A short description of assay [3]: NCI Yeast Anticancer Drug Screen. Data for the sgs1 mgt1 strain (AID 161).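 Also: 0% = growth of cultures given vehicle only.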 The note with it: S. cerevisiae sgs1 mgt1 strain, hits give high values. In short, it runs like this: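 Percent growth inhibition was derived by comparing compound-exposed mutant yeast with vehicle-exposed cultures. The strain carries alterations in DNA damage repair.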
The nature of assay [4]: NCI Yeast Anticancer Drug Screen. Data for the cln2 rad14 strain (AID 165).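 Also: 0% = growth equal to vehicle treated cultures.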 The note with it: S. cerevisiae cln2 rad14 strain, hits give high values. In a few lines: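 Relative to vehicle controls, growth inhibition of compound-treated cln2 rad14 yeast was recorded.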
The nature of assay [5]: NCI Yeast Anticancer Drug Screen. Data for the bub3 strain (AID 167). The note with it: S. cerevisiae bub3 mutant strain, hits give high values. In short, it runs like this: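 Screening used yeast with an engineered genetic alteration affecting cell cycle control. Compound-exposed cultures were compared with vehicle cultures, and reduced growth was taken as inhibition.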
A short description of assay [6]: NCI Yeast Anticancer Drug Screen. Data for the mlh1 rad18 strain (AID 175). The following applies: S. cerevisiae mlh1 rad18 strain growth inhibition, hits give high values. In short, it runs like this:
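Test agents were incubated with a yeast strain of defined genotype (DNA damage repair defect). Inhibition of growth was derived by comparison with vehicle-exposed cultures.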

Where [7] appears, read: at 5.0 µM (retest, dose inferred, filed as 0.5).
Where [8] appears, read: at 50.0 µM (retest, dose inferred, filed as 5.0).

The panel holds about 79,000 compounds, 15% with a hit somewhere; the sample as a whole holds those more often. Values without a mark were called inactive. The source made the active and inactive calls. Rule as the data show it: active = growth inhibition above about 70%; inactive = the rest.

With `Cc1cccc[n+]1CC(=O)c1cccc(O)c1`, the growth inhibition was 1% in assay [1] (setting [7]); -2% in assay [1] (setting [8]); -11.1% in assay [1] (at 50.0 µM); -2% in assay [2] (setting [7]); 4% in assay [2] (setting [8]); -3.5% in assay [2] (at 50.0 µM). Besides, the growth inhibition in assay [3] (setting [7]) was 0%; in assay [3] (setting [8]) it was -2%; in assay [3] (at 50.0 µM) it was -7.45%; in assay [4] (setting [7]) it was 4%; in assay [4] (setting [8]), -4%; in assay [4] (at 50.0 µM), 36.6%. Further, the growth inhibition in assay [5] (setting [7]) was 1%; in assay [5] (setting [8]) it was -3%; in assay [5] (at 50.0 µM) it was -13.6%; in assay [6] (setting [7]), -2%; in assay [6] (setting [8]), -4%; in assay [6] (at 50.0 µM) it was 7.25%.
As to `O=C(O)CC(C(=O)O)C(c1cccc2ccccc12)c1cccc2ccc3ccccc3c12` (stereo not given), the growth inhibition in assay [1] (setting [7]) is 6%; in assay [1] (setting [8]) it was 98% (active); in assay [1] (at 50.0 µM) it was 98.3% (active); in assay [2] (setting [7]) it was 5%; in assay [2] (setting [8]) it was 99% (active); in assay [2] (at 50.0 µM) it was 98.2% (active). For the same compound, the growth inhibition in assay [3] (setting [7]) is -5%; in assay [3] (setting [8]), 99% (active); in assay [3] (at 50.0 µM), 98.3% (active); in assay [4] (setting [7]), 4%; in assay [4] (setting [8]) it was 98% (active); in assay [4] (at 50.0 µM), 98.7% (active). The growth inhibition in assay [5] (setting [7]) is 4%; in assay [5] (setting [8]), 99% (active); in assay [5] (at 50.0 µM) it was 98.7% (active); in assay [6] (setting [7]) it was 7%; in assay [6] (setting [8]), 99% (active); in assay [6] (at 50.0 µM), 97.8% (active).
In the case of `Oc1ccccc1C(Sc1nc2ccccc2s1)Sc1nc2ccccc2s1`, the growth inhibition in assay [1] (setting [7]) was 4%; in assay [1] (setting [8]), 97% (active); in assay [1] (at 50.0 µM), 97.3% (active); in assay [2] (setting [7]), 16%; in assay [2] (setting [8]) it was 97% (active); in assay [2] (at 50.0 µM), 95.8% (active). The growth inhibition is 19% in assay [3] (setting [7]); 97% (active) in assay [3] (setting [8]); 97.2% (active) in assay [3] (at 50.0 µM); -1% in assay [4] (setting [7]); 93% (active) in assay [4] (setting [8]); 72% (active) in assay [4] (at 50.0 µM). The growth inhibition in assay [5] (setting [7]) was -3%; in assay [5] (setting [8]) it was 97% (active); in assay [5] (at 50.0 µM), 91% (active); in assay [6] (setting [7]), 3%; in assay [6] (setting [8]), 98% (active); in assay [6] (at 50.0 µM), 90% (active).
In the case of `Cc1cn(C(C#N)=C(C#N)C#N)c2ccccc12`, the growth inhibition in assay [1] (setting [7]) is 0%; in assay [1] (setting [8]) it was 25%; in assay [1] (at 50.0 µM), 14.4%; in assay [2] (setting [7]), 6%; in assay [2] (setting [8]) it was 11%; in assay [2] (at 50.0 µM), 22.5%. The growth inhibition was -8% in assay [3] (setting [7]); 32% in assay [3] (setting [8]); -4.65% in assay [3] (at 50.0 µM); -2% in assay [4] (setting [7]); 26% in assay [4] (setting [8]); -37.4% in assay [4] (at 50.0 µM). Also, the growth inhibition in assay [5] (setting [7]) was -2%; in assay [5] (setting [8]) it was -3%; in assay [5] (at 50.0 µM), 18.2%; in assay [6] (setting [7]) it was 1%; in assay [6] (setting [8]), 16%; in assay [6] (at 50.0 µM), -16.2%.
With `CCCn1cnc2c(SCc3ccc(Cl)cc3Cl)nc(N)nc21`, the growth inhibition in assay [1] (setting [7]) was 12%; in assay [1] (setting [8]), 14%; in assay [1] (at 50.0 µM), 97.1% (active); in assay [2] (setting [7]), 12%; in assay [2] (setting [8]) it was 12%; in assay [2] (at 50.0 µM) it was 97.2% (active). In addition, the growth inhibition in assay [3] (setting [7]) is 13%; in assay [3] (setting [8]), 15%; in assay [3] (at 50.0 µM) it was 97% (active); in assay [4] (setting [7]) it was 12%; in assay [4] (setting [8]) it was -9%; in assay [4] (at 50.0 µM), 97.2% (active). Moreover, the growth inhibition in assay [5] (setting [7]) was 13%; in assay [5] (setting [8]), 16%; in assay [5] (at 50.0 µM), 97.5% (active); in assay [6] (setting [7]), 11%; in assay [6] (setting [8]), 12%; in assay [6] (at 50.0 µM), 95.7% (active).
On to `C=C(CC)C[C@@H]1C[C@]2(C(=O)OC)c3[nH]c4ccccc4c3CCN2C1=O`, for which the growth inhibition is -1% in assay [1] (setting [7]); 94% (active) in assay [1] (setting [8]); 52.5% in assay [1] (at 50.0 µM); 0% in assay [2] (setting [7]); 85% (active) in assay [2] (setting [8]); 26.9% in assay [2] (at 50.0 µM). The growth inhibition in assay [3] (setting [7]) was 8%; in assay [3] (setting [8]) it was 98% (active); in assay [3] (at 50.0 µM) it was 58.4%; in assay [4] (setting [7]), 15%; in assay [4] (setting [8]), 77% (active); in assay [4] (at 50.0 µM), 62.5%. The growth inhibition in assay [5] (setting [7]) was 2%; in assay [5] (setting [8]) it was 18%; in assay [5] (at 50.0 µM), 48.5%; in assay [6] (setting [7]), 0%; in assay [6] (setting [8]) it was 96% (active); in assay [6] (at 50.0 µM), 82.5% (active).
On to `Cc1cc(/C=N/Nc2ccc3cccc(O)c3n2)c(O)c2ncccc12`, for which the growth inhibition was 40% in assay [1] (setting [7]); 98% (active) in assay [1] (setting [8]); 99.1% (active) in assay [1] (at 50.0 µM); 41% in assay [2] (setting [7]); 98% (active) in assay [2] (setting [8]); 99% (active) in assay [2] (at 50.0 µM). In addition, the growth inhibition in assay [3] (setting [7]) was 51%; in assay [3] (setting [8]), 99% (active); in assay [3] (at 50.0 µM), 99.1% (active); in assay [4] (setting [7]), 21%; in assay [4] (setting [8]), 99% (active); in assay [4] (at 50.0 µM), 98.7% (active). Moreover, the growth inhibition in assay [5] (setting [7]) is 17%; in assay [5] (setting [8]), 99% (active); in assay [5] (at 50.0 µM) it was 99.2% (active); in assay [6] (setting [7]), 58%; in assay [6] (setting [8]), 98% (active); in assay [6] (at 50.0 µM) it was 97% (active).
Turning to `CC(=O)N1C(C(=O)NNc2ccccc2)CSC1c1ccccc1` (stereo not given), the growth inhibition in assay [1] (setting [7]) was 71% (active); in assay [1] (setting [8]) it was 90% (active); in assay [1] (at 50.0 µM), 38.1%; in assay [2] (setting [7]) it was 40%; in assay [2] (setting [8]) it was 84% (active); in assay [2] (at 50.0 µM), 64.6%. The growth inhibition in assay [3] (setting [7]) is 75% (active); in assay [3] (setting [8]), 89% (active); in assay [3] (at 50.0 µM), 44.6%; in assay [4] (setting [7]), 42%; in assay [4] (setting [8]) it was 82% (active); in assay [4] (at 50.0 µM), 65%. In addition, the growth inhibition in assay [5] (setting [7]) was 57%; in assay [5] (setting [8]), 93% (active); in assay [5] (at 50.0 µM) it was 35.2%; in assay [6] (setting [7]) it was 83% (active); in assay [6] (setting [8]), 96% (active); in assay [6] (at 50.0 µM), 56.1%.
Take `CC(C)C1(Cl)CCC2C3(C)CCCC(C)(C(=O)O)C3CC(Cl)C2(Cl)C1Cl` (stereo not given): the growth inhibition is 3% in assay [1] (setting [7]); 75% (active) in assay [1] (setting [8]); 80.8% (active) in assay [1] (at 50.0 µM); 5% in assay [2] (setting [7]); 78% (active) in assay [2] (setting [8]); 74.9% (active) in assay [2] (at 50.0 µM). Moreover, the growth inhibition was 17% in assay [3] (setting [7]); 61% in assay [3] (setting [8]); 70% (active) in assay [3] (at 50.0 µM); -12% in assay [4] (setting [7]); 84% (active) in assay [4] (setting [8]); 95.8% (active) in assay [4] (at 50.0 µM). For the same compound, the growth inhibition in assay [5] (setting [7]) was 14%; in assay [5] (setting [8]), 79% (active); in assay [5] (at 50.0 µM) it was 72.5% (active); in assay [6] (setting [7]), -15%; in assay [6] (setting [8]), 78% (active); in assay [6] (at 50.0 µM), 86.7% (active).
For the compound `CCC[CH2][Sn]([CH2]CCC)([O]C(=O)c1ccc(C)c(N)c1)[O]C(=O)c1ccc(C)c(N)c1`, the growth inhibition in assay [1] (setting [7]) was 98% (active); in assay [1] (setting [8]), 98% (active); in assay [1] (at 50.0 µM), 91.7% (active); in assay [2] (setting [7]), 92% (active); in assay [2] (setting [8]), 92% (active); in assay [2] (at 50.0 µM) it was 92% (active). Besides, the growth inhibition in assay [3] (setting [7]) was 96% (active); in assay [3] (setting [8]), 96% (active); in assay [3] (at 50.0 µM), 92.5% (active); in assay [4] (setting [7]), 96% (active); in assay [4] (setting [8]) it was 96% (active); in assay [4] (at 50.0 µM), 91.3% (active). Besides, the growth inhibition in assay [5] (setting [7]) was 90% (active); in assay [5] (setting [8]), 90% (active); in assay [5] (at 50.0 µM) it was 89% (active); in assay [6] (setting [7]), 97% (active); in assay [6] (setting [8]) it was 97% (active); in assay [6] (at 50.0 µM), 87.5% (active).
